Reference: PubChem BioAssay (NCI)
Compounds without any hit were thinned out: in the full panel of roughly 79,000, 15% have a hit. Unmarked numbers belong to inactive results. The source made the active and inactive calls. Rule as the data show it: active = growth inhibition above about 70%; inactive = the rest.

Columns and labels:
[1] = NCI Yeast Anticancer Drug Screen. Data for the rad50 strain (AID 155);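 also: 0% = growth of vehicle-only cultures of the same strain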; conditions: S. cerevisiae rad50 strain growth inhibition, hits give high values
In short: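 Inhibition values express reduced yeast growth in compound-treated cultures relative to vehicle-treated controls.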

[2] = NCI Yeast Anticancer Drug Screen. Data for the mec2-1 strain (AID 157); conditions: S. cerevisiae mec2-1 strain, hits give high values
In short: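 Mutant yeast (mec2-1) grown with compound; growth inhibition relative to vehicle control reported.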

[3] = NCI Yeast Anticancer Drug Screen. Data for the sgs1 mgt1 strain (AID 161);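 also: 0% = growth of cultures given vehicle only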; conditions: S. cerevisiae sgs1 mgt1 strain, hits give high values
In short: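 Yeast cells carrying a defined DNA-repair defect were exposed to test compounds. Growth inhibition was measured relative to vehicle-treated controls.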

[4] = NCI Yeast Anticancer Drug Screen. Data for the cln2 rad14 strain (AID 165);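 also: 0% = growth equal to vehicle treated cultures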; conditions: S. cerevisiae cln2 rad14 strain, hits give high values
In short: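 Readout is yeast growth inhibition versus vehicle-treated controls, using a strain with cln2 and rad14 alterations exposed to compound.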

[5] = NCI Yeast Anticancer Drug Screen. Data for the bub3 strain (AID 167); conditions: S. cerevisiae bub3 mutant strain, hits give high values
In short: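 Steps: expose the mutant yeast strain to compound; grow alongside vehicle-treated cultures; measure growth; express inhibition against the vehicle cultures.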

[6] = NCI Yeast Anticancer Drug Screen. Data for the mlh1 rad18 strain (AID 175); conditions: S. cerevisiae mlh1 rad18 strain growth inhibition, hits give high values
In short: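 Genetically defined yeast (DNA repair-deficient) exposed to compounds; growth inhibition determined relative to vehicle.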

[7] = at 5.0 µM (retest, dose inferred, filed as 0.5)
[8] = at 50.0 µM (retest, dose inferred, filed as 5.0)

Row | SMILES | growth inhibition [1, 7] | growth inhibition [1, 8] | growth inhibition ([1]; at 50.0 µM) | growth inhibition [2, 7] | growth inhibition [2, 8] | growth inhibition ([2]; at 50.0 µM) | growth inhibition [3, 7] | growth inhibition [3, 8] | growth inhibition ([3]; at 50.0 µM) | growth inhibition [4, 7] [%] | growth inhibition [4, 8] | growth inhibition ([4]; at 50.0 µM) | growth inhibition [5, 7] | growth inhibition [5, 8] | growth inhibition ([5]; at 50.0 µM) | growth inhibition [6, 7] | growth inhibition [6, 8] | growth inhibition ([6]; at 50.0 µM)
1 | O=C(O)c1ccccc1-c1c2cc([N+](=O)[O-])c(=O)c(Br)c-2oc2c(Br)c(O)c([N+](=O)[O-])cc12 | 27% | 91% (active) | 77.5% (active) | 29% | 93% (active) | 82.1% (active) | 25% | 66% | 62% | 34 | 66% | 88.5% (active) | 32% | 75% (active) | 66.5% | 42% | 96% (active) | 72.1% (active)
2 | O=C(Nc1ccccc1)OC1CCCC1 | 19% | 94% (active) | 85.5% (active) | 11% | 88% (active) | 11.8% | 12% | 92% (active) | 81.2% (active) | 8 | 28% | -3.85% | 6% | 90% (active) | 50.1% | 12% | 94% (active) | 82.8% (active)
3 | CCCN(CCC)c1ccc(/C=C/c2ccnc3ccccc23)cc1 | 9% | 74% (active) | 91.2% (active) | -10% | 88% (active) | 92% (active) | -4% | 82% (active) | 92.7% (active) | -18 | 60% | 58% | -12% | 88% (active) | 92% (active) | -7% | 86% (active) | 89.7% (active)
4 | CCCC/C=C\CCCCCCCCCC1=C(O)C(=O)C=C(OC)C1=O | 65% | 83% (active) | 60.9% | 64% | 89% (active) | 69.6% | 74% (active) | 91% (active) | 65.3% | 40 | 62% | 42.5% | 77% (active) | 86% (active) | 63% | 71% (active) | 87% (active) | 57.7%
5 | Cn1cc(NC(=O)c2cc(NC(=O)CCCCCCC(=O)Nc3cc(C(=O)Nc4cc(C(=O)NCCC(=N)N)n(C)c4)n(C)c3)cn2C)cc1C(=O)NCCC(=N)N | 87% (active) | 98% (active) | 91.8% (active) | 89% (active) | 99% (active) | 93.8% (active) | 82% (active) | 99% (active) | 93% (active) | 44 | 95% (active) | 91.3% (active) | 92% (active) | 98% (active) | 92.2% (active) | 90% (active) | 98% (active) | 92.2% (active)
